Consider 47 compounds from PubChem BioAssay AID2685 (National Center for Advancing Translational Sciences (NCATS), 2010).

Each structure is given as a SMILES string. Hit rate of the full screen: of about 320,000 compounds, about 2,100 (0.66%) were called active. Another 53% or so got no clear call; they are omitted. This is one part of a sample in which actives are shown more often than they occur. Calls follow the shape of the dose curve; as a rule, active = well fitted inhibition curve with a large enough effect in the signal ratio, with a control signal flat (not every such curve was filed as active); inconclusive = small, poorly fitted or top-dose-only effect, or effect the other way, or a change in a side signal; inactive = flat fitted curve, though single readings scatter; the % refers to the signal ratio.
Potency is read from the fitted curve at half-maximal effect.

A short description of this experiment: qHTS Assay for Lipid Storage Modulators in Drosophila S3 Cells.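 As to cell number change: cells counted by Cell Tracker Red CMTPX staining in the red channel.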 To be noted: BODIPY lipid droplet fluorescence, 18-24 h, cells fed with added oleic acid; cell number change: measured here: cell count max response; series mostly up to 46.1 µM. A digest of the protocol:
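Drosophila S3 cells got compounds at several concentrations plus oleic acid (400 uM solution). Laser-scanning cytometry with 488 nm excitation read lipid droplets at 500-530 nm and cells at 575-640 nm. Percent activity was relative to 20 uM Triacsin C.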
(In general: In qHTS, concentration-response curves come from the screen itself.)
In the case of `COc1ccccc1CNC(=O)COC(=O)c1cc(C)oc1C`, the Potency entry is “inactive” and the cell number change is 0.0455%.

`Cc1ccc(C(=O)Nc2ccc(C(=O)OCc3cc(=O)n4ccsc4n3)cc2)cc1`: the Potency entry was “inactive” and the cell number change amounted to 10.6%.

Consider `CC1CCN(C(=O)CN(Cc2ccc(F)cc2)S(C)(=O)=O)CC1`, for which the Potency entry was “inactive” and the cell number change was -15.4%.

For `COc1ccccc1CNS(=O)(=O)c1ccc2c(c1)CC(C)N2C(=O)C1CCC1` (centres undefined), the Potency is 5.17 µM (active) and the cell number change was determined as -14.7%.

With `COc1ccc(C)cc1NC(=O)c1ccccc1NS(=O)(=O)c1ccc(Cl)s1`, the Potency entry was “inactive”.

Take `O=C(CN1CCN(S(=O)(=O)N2CCOCC2)CC1)Nc1cc(Cl)cc(Cl)c1`: the Potency entry is “inactive” and the cell number change is 10%.

For the compound `Cc1cc(C)c(C)c(S(=O)(=O)N2CCC(C(=O)N3CC(C)CC(C)C3)CC2)c1C` (centres undefined), the Potency entry was “inactive” and the cell number change was determined as -11.8%.

With `CCCCCCNC(=O)c1cc(-c2ccco2)nc2ccccc12`, the Potency entry was “inactive” and the cell number change came to -17.2%.

Regarding `CCc1ccc(C(C(=O)NCc2ccc(F)cc2)N(C(=O)c2csnn2)C2CC2)cc1` (centres undefined), the Potency entry is “inactive” and the cell number change is -0.952%.

For `CC(C)NC(=O)c1ccccc1NC(=O)CS(=O)(=O)Cc1ccccc1`, the Potency result was “inactive” and the cell number change came to 14.5%.

Consider `Cc1cc(=S)cc(C)n1CCCO`, for which the Potency result is “inactive” and the cell number change was -15.3%.

With `O=C(O)c1ccc(-n2ccnc2)c([N+](=O)[O-])c1`, the Potency entry was “inactive” and the cell number change was determined as 9.03%.

Turning to `NC(=O)c1nsc(C(=O)N(CC(=O)NC2CCCCC2)Cc2ccc(F)cc2)c1N`, the Potency entry was “inactive”.

As to `COc1ccccc1-n1c(SCC(=O)N2CCOCC2)nc(O)cc1=O`, the Potency entry is “inactive” and the cell number change was -21.1%.

With `Fc1cccc(NC(=S)NC2CCCCCCC2)c1`, the Potency entry is “inactive” and the cell number change was -22.8%.

For `O=C(CSc1ccc(Cl)cc1)Nc1cccc(-c2nc3ncccc3o2)c1`, the Potency was 1.3 µM (active) and the cell number change was -12.7%.

As for `Cc1ccc(NC(=O)C(C)Sc2nnc(C)n2CC2CCCO2)cc1` (centres undefined), the Potency entry is “inactive” and the cell number change worked out at 11.7%.

`CCCN1CCC(=NNc2ccc(S(N)(=O)=O)cc2[N+](=O)[O-])CC1`: the Potency entry was “inactive” and the cell number change was found to be -0.104%.

As to `Cn1c2ccccc2c(=O)c2cc(C#Cc3ccccn3)ccc21`, the Potency result is “inactive” and the cell number change is -13.6%.

Regarding `CC(=O)Nc1ccc(S(=O)(=O)n2cnc3ccccc32)cc1`, the Potency entry was “inactive” and the cell number change is 13.3%.

In the case of `O=C(CN1CCN(Cc2ccccc2Cl)CC1)N/N=C/C=C\c1ccccc1[N+](=O)[O-]`, the Potency entry was “inactive” and the cell number change was 0.435%.

On to `O=C(Cc1c(Sc2ccccc2)c2ccccc2n1Cc1ccccc1)NCCO`, for which the Potency was 13 µM (active).

Consider `O=C(Nc1ccc(Oc2cccnc2)cc1)C1CCN(Cc2cccc(Cl)c2)CC1`, for which the Potency result is “inactive” and the cell number change was 27.9%.

For the compound `CSc1nnc(N2C(=O)C(O)=C(C(=O)c3ccco3)C2c2ccc(F)cc2)s1` (centres undefined), the Potency entry was “inactive” and the cell number change was -4.48%.

Turning to `Cc1cc(OCC(=O)NCc2ccncc2)c2c(C)c(C)c(=O)oc2c1`, the Potency entry was “inactive” and the cell number change is 8.73%.

In the case of `CN=C1SC(CC(=O)Nc2ccc(F)cc2F)C(=O)N1/N=C(\C)c1cccc(OCC(=O)O)c1` (centres undefined), the Potency entry was “inactive” and the cell number change is 5.65%.

For `CCOC(=O)N1CCN(c2c(N3CCN(c4ccc(OC)cc4)CC3)c(=O)c2=O)CC1`, the Potency entry was “inactive” and the cell number change was determined as 5.73%.

On to `COc1ccc(N(CC(=O)NCc2ccc3c(c2)OCO3)C(=O)c2csnn2)cc1`, for which the Potency is 1.16 µM (active) and the cell number change is -14.1%.

On to `O=C(O)c1ccc(-c2nc(-c3ccccc3)c(-c3cccs3)[nH]2)cc1`, for which the Potency entry is “inactive” and the cell number change turned out to be 16.3%.

As to `CC(C(=O)NC1CCCCC1)N1C(=O)C2C3C=CC(C3)C2C1=O` (centres undefined), the Potency was 1.84 µM (active) and the cell number change is -1.76%.

As for `CC(C)OP(=O)(OC(C)C)C(Nc1ccc(C(=O)O)cc1)c1ccccc1` (centres undefined), the Potency result was “inactive” and the cell number change is -10.6%.

On to `CC(C)(C)c1nnc(NC(=O)c2ccc3c(c2)OCO3)s1`, for which the Potency entry is “inactive” and the cell number change was 5.88%.

As for `COc1ccc(C(=O)N2CCCCC2)cc1S(=O)(=O)Nc1cccc(C(=O)O)c1`, the Potency result was “inactive” and the cell number change was 0.28%.

`CC(C)(C)CNC(=O)[C@]1(C)CCC[C@@]2(C)C3CC[C@@]4(C)C[C@]3(CCC21)CC4=O` (some centres undefined): the Potency entry was “inactive” and the cell number change was -13.8%.

For `Cn1cc(S(=O)(=O)N2CCOCC2)cc1C(=O)Nc1ccc(Cl)cc1`, the Potency result is “inactive” and the cell number change is 5.48%.

For `COCCCn1c(=O)c2sccc2n2c(CCCC(=O)NCC3CCCO3)nnc12` (centres undefined), the Potency is 18.4 µM (active) and the cell number change is 11.8%.

As to `CCN1CCc2nc(NC(=O)c3ccc(S(=O)(=O)N(C)C)cc3)sc2C1`, the Potency result was “inactive”.

On to `COC(=O)CNC(=O)C12CC3(C)CC(C)(CC(C)(C3)C1)C2`, for which the Potency result was “inactive” and the cell number change was -2.27%.

For `CN1CCS/C1=C\C=C1/SC(=S)N(CC(=O)O)C1=O`, the Potency entry was “inactive” and the cell number change was found to be 6.49%.

Take `CCOC(=O)C1=C(C)N=c2s/c(=C\c3ccc(OCC(=O)O)c(OC)c3)c(=O)n2C1c1ccc(OC)cc1` (centres undefined): the Potency result is “inactive” and the cell number change was 8.11%.

In the case of `CC(=O)c1ccc(OCc2cc(C(=O)N(C)Cc3cc(C)no3)no2)cc1`, the Potency entry was “inactive” and the cell number change worked out at -2.95%.

As to `CN(C)S(=O)(=O)N1CCN(C(=O)c2ccccc2)CC1`, the Potency was 23.1 µM (active) and the cell number change is 10.4%.

On to `O=C(/C=C\c1ccc2c(c1)OCO2)CC1(O)C(=O)Nc2ccccc21` (centres undefined), for which the Potency result was “inactive” and the cell number change is 10.9%.

As to `O=S(=O)(Nc1ccc2cn[nH]c2c1)c1ccc(Cl)cc1`, the Potency entry was “inactive”.

For the compound `COc1ccccc1NC(=O)CC(NC1CCCCC1)C(=O)O` (centres undefined), the Potency entry is “inactive” and the cell number change was 3.03%.

In the case of `Cc1ccc(C)c(OCCOCCN2CCOCC2)c1`, the Potency is 7.31 µM (active) and the cell number change was 3.66%.

With `CCc1cccc(NC(=O)CCCN2C(=O)C(c3ccccc3)Oc3cccnc32)c1` (centres undefined), the Potency is 20.6 µM (active) and the cell number change is 12%.
